# Screening data deposited in PubChem BioAssay by The Scripps Research Institute Molecular Screening Center.
# PME-1 primary: PME-1 inhibitors via competitive probe labeling, primary screen, biochemical, fluorescence polarization, FP-Rh probe, HTS; inhibition, % at 5.9 µM; Protein phosphatase methylesterase 1 (Homo sapiens), Q9Y570; AID 2130, 2009; actives 0.53% (n = 320,000); recombinant PME-1;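 active means inhibition above the campaign mean of all compounds plus 3 SD, cut at about 26% in these data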;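 further: competitive labeling of PME-1 active site by serine hydrolase directed probe; inhibitors block probe labeling so polarization falls and inhibition rises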
# Fam108B inh: mouse Fam108B serine hydrolase inhibitors, primary screen, counter-screen for RBBP9 inhibitor project, biochemical, fluorescence polarization; recombinant Fam108B, FP-Rh probe fluorescence polarization; inhibition, % at 9.51 µM; actives 0.33% (n = 300,000);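 active means inhibition above the screen mean inhibition plus 3 SD, computed separately per campaign, cut at about 18% in these data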;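 further: inhibitors lower polarization as less probe binds the enzyme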
# PAFAH1B2 inh: PAFAH1B2 enzyme inhibitors, primary screen, biochemical, fluorescence polarization, human; Platelet-activating factor acetylhydrolase IB subunit alpha2 (Homo sapiens), P68402; recombinant PAFAH1B2, FP-rhodamine activity probe; inhibition, % at 3.39 µM; actives 1.2% (n = 340,000);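 active means inhibition above the mean of all tested compounds plus 3 SD, cut at about 24% in these data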
# Target sequence (P68402 whole entry, looked up): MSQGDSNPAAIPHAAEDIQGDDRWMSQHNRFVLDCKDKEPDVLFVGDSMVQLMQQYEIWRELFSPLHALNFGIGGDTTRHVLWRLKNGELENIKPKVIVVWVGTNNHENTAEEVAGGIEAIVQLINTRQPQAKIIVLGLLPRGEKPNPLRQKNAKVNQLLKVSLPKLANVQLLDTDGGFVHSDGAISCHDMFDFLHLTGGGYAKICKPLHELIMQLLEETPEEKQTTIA
# PAFAH1B3 FP inh: PAFAH1B3 enzyme inhibitors, primary screen, biochemical, fluorescence polarization, human; Platelet-activating factor acetylhydrolase IB subunit alpha1 (Homo sapiens), Q15102; recombinant PAFAH1B3, FP-rhodamine probe; inhibition, % at 3.39 µM; actives 0.28% (n = 340,000);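 active means inhibition above the screen-wide average of all tested compounds plus 3 SD, cut at about 25% in these data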
# Target sequence (Q15102 whole entry, looked up): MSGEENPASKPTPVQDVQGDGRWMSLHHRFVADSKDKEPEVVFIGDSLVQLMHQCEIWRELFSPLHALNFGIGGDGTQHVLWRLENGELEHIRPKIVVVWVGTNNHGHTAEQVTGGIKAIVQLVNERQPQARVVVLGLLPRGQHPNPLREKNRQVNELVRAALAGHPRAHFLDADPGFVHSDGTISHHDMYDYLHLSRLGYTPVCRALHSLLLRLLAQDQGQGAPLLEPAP
# PAFAH2 inh: PAFAH2 enzyme inhibitors, primary screen, biochemical, fluorescence polarization, human; actives 0.99% (n = 340,000); inhibition, % at 3.39 µM; recombinant PAFAH2, FP-rhodamine activity probe;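 active means inhibition above the mean over all tested compounds plus 3 SD, cut at about 30% in these data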;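 further: inhibitors block probe labeling of enzyme so polarization drops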
# pPAFAH inh: pPAFAH enzyme inhibitors, primary screen, biochemical, fluorescence polarization, human | Platelet-activating factor acetylhydrolase (Homo sapiens), Q13093 | recombinant pPAFAH, FP-rhodamine probe fluorescence polarization | inhibition, % at 3.39 µM | actives 1.5% (n = 330,000);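 active means inhibition above the mean inhibition across the screen plus 3 SD, cut at about 25% in these data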;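 further: inhibitors block binding of the rhodamine activity-based probe so polarization drops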
# PAFAH2 confirm: PAFAH2 enzyme inhibitors, confirmation, biochemical, fluorescence polarization, human; shares compounds with PAFAH2 inh; actives 65% (n = 2,300); inhibition, % at 3.39 µM; recombinant PAFAH2, FP-rhodamine activity probe;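 active means mean inhibition over three repeats above a set limit taken from the earlier primary screen, cut at about 30% in these data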;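 further: inhibitor blocks binding of rhodamine activity probe so polarization falls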
# Hits are given with their value; - = inactive; . = no result shown. Hits are enriched below; roughly 2.9% of the tested compounds scored in any of these assays.
SMILES,PME-1 primary,Fam108B inh,PAFAH1B2 inh,PAFAH1B3 FP inh,PAFAH2 inh,pPAFAH inh,PAFAH2 confirm
O=C(OCc1nc2ccccc2[nH]1)C12CC3CC(CC(C3)C1)C2,-,-,-,-,57,-,49
O=C(CSCC(=O)Nc1ccccc1)N/N=C/c1c(O)ccc2ccccc12,-,-,-,-,-,-,.
Cc1ccc2nc(SCc3nc4ccccc4c(=O)[nH]3)[nH]c2c1,-,-,-,-,-,-,.
CC(=O)c1cccc(NC(=O)COC(=O)c2cccc(N3C(=O)c4ccccc4C3=O)c2)c1,-,-,-,-,51.7,-,46.1
Cc1ccc(C)c(N2N=C(C(=O)Nc3ccc(S(=O)(=O)N4CCCC4)cc3)CCC2=O)c1,-,-,-,-,-,-,.
CCOc1cc(C(=O)OCC(=O)Nc2ncc(Cl)c(C)c2Cl)ccc1OCC(=O)N1CCOCC1,-,-,-,-,55.2,-,53.8
O=C(O)c1ccc(/C=N/NC(=O)c2ccc(NS(=O)(=O)c3cccs3)cc2)cc1,-,-,-,-,-,-,.
Nc1nc2c(ncn2CCC(CO)CO)c(=O)[nH]1,-,-,.,.,.,-,.
CN(C)S(=O)(=O)c1cccc(NC(=O)COC(=O)/C=C/c2ccc3c(c2)OCO3)c1,-,-,-,-,74,-,62
O=C(CCCC(=O)Nc1cccc(Br)c1)N/N=C/c1cc([N+](=O)[O-])ccc1O,-,-,-,-,-,-,.
N#Cc1ccc(NC(=O)COC(=O)c2ccc(F)c(S(=O)(=O)N3CCOCC3)c2)cc1,-,.,-,-,48,-,39
C=CCn1c(SCC(=O)NC2(C#N)CCCCC2)nnc1-c1ccncc1,-,-,-,-,-,-,.
CCCc1cc(=O)[nH]c(SCC(=O)N2CC3(C)CC2CC(C)(C)C3)n1 (stereo not given),-,.,-,-,36,-,-
CCCc1cc(=O)oc2c3c(cc(OCC(=O)N[C@@H](CSC)C(=O)O)c12)OC(C)(C)CC3,.,.,-,-,34,.,-
CC(=O)Nc1ccc(Br)c2ccccc12,-,-,-,-,-,-,.
O=C(COC(=O)/C=C/c1ccco1)NC1CCCCC1,-,.,-,-,77,-,82
CCOc1ccc2c3c(c(=O)oc2c1OCC)CCCC3,-,-,-,-,-,-,.
CN(C(=O)COC(=O)c1ccc(Cl)s1)C1(C#N)CCCCC1,.,.,-,-,30,.,-
Cc1c(CC(=O)NCC(=O)O)c(=O)oc2cc3oc4c(c3cc12)CCCC4,.,.,-,-,-,.,.
COc1ccc(/C=N/NC2=NS(=O)(=O)c3ccccc32)cc1,-,-,-,-,-,-,.
Cc1ccc(C(=O)NCC(=O)NCC(=O)OCC(=O)c2ccc(Br)cc2)cc1,-,-,-,-,-,-,.
COc1cc(NC(=O)Cc2cccc3ccccc23)c(C(=O)O)cc1OC,-,-,-,-,60,-,40
COc1ccc(C(=O)OCC(=O)NCCCc2ccccc2)cc1[N+](=O)[O-],-,-,-,-,30,-,-
CC(C)CSc1nc(N)nc2c1ncn2C1OC(CO)C(O)C1O (stereo not given),.,.,-,-,-,.,.
CCOC(=O)c1c(C)[nH]c(N=Nc2ccc(OC)cc2)c1C,-,-,-,-,-,-,.
CCC(=O)OC1(C)C(=O)C=C2C=C(CCCC(=O)OC)OC=C2C1=O (stereo not given),-,-,-,-,-,-,.
C/C(=N\Nc1ccc(S(=O)(=O)Nc2ccccc2)cc1[N+](=O)[O-])c1ccc(N2CCOCC2)cc1,-,-,-,-,-,-,.
CC1CCCC(NC(=O)COC(=O)/C=C/c2ccc3c(c2)OCO3)C1C (stereo not given),-,-,-,-,82,-,75
Cc1ccccc1C(=O)OCc1nnc(-c2ccc(Cl)cc2)o1,-,-,-,-,33,-,-
CSCC[C@H](NC(=O)Nc1ccc(Oc2ccccc2)cc1)C(=O)O,-,-,-,-,38,-,-
